Data on 39 compounds can be found in PubChem BioAssay (EPA / NIEHS).

The term AC50 denotes the midpoint of the concentration-response curve, whichever way the signal moves.

The structures appear in SMILES notation. “And” between values parts separate entries of the source, which are not always exact repeats. Equal entries are not always repeated. Inconclusive results are not listed. Where a structure was tested more than once in an assay, its records may differ in their call. The source made the active and inactive calls. Rule for the calls: active = hit-call score of the fitted dose curve at least 0.9, where 1 is the maximum; inconclusive = response in the unintended direction; inactive = score below 0.9.

Chain of Estrogen receptor (Homo sapiens) (P03372 whole entry, looked up, the tested form may be a part): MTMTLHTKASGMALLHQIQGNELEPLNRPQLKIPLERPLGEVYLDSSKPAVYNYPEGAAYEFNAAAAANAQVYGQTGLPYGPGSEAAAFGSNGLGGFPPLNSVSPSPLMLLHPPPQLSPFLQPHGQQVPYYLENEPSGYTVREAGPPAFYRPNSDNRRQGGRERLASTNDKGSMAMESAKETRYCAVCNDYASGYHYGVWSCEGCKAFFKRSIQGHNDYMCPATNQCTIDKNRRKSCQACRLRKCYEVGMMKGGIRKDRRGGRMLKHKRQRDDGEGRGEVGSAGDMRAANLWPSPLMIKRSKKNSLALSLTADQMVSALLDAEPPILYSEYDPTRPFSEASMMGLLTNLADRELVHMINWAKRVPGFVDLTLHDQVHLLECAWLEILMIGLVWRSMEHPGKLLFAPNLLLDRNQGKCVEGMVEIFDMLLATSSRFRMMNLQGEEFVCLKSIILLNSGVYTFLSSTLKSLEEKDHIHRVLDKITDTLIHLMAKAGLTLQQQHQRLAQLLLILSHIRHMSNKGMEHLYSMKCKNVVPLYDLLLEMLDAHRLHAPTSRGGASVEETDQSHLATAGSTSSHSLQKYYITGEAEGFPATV

For this test, the target named is Estrogen receptor (Homo sapiens) (UniProt P03372). In words: OT_ER_ERaERa_0480: Odyssey Thera (OT) 8-hour HEK293T Protein-Complementation Assay for Estrogen Receptor-alpha/-alpha Homodimer (AID 2283351).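 Note: rise in fluorescence from reassembled reporter fragments on ERα LBD homodimer in nucleus or whole cell.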 As to the method:
OT_ER_ERaERa_0480 is a cell-based assay that uses HEK293T, a human kidney cell line, with measurements taken at 8 hours after chemical dosing in a 384-well plate.OT_ER_ERaERa_0480 is one of one assay component(s) measured or calculated from the OT_ER_ERaERa_0480 assay. It is designed to make measurements of protein fragment complementation, a form of binding reporter, as detected with fluorescence intensity signals by Protein-fragment Complementation technology.Data from the assay component OT_ER_ERaERa_0480 was analyzed into 1 assay endpoint. This assay endpoint, OT_ER_ERaERa_0480, was analyzed in the positive analysis fitting direction relative to DMSO as the negative control and baseline of activity. Using a type of binding reporter, measures of receptor for gain-of-signal activity can be used to understand the binding at the pathway-level as they relate to the gene ESR1. Furthermore, this assay endpoint can be referred to as a primary readout, because the performed assay has only produced 1 assay endpoint. To generalize the intended target to other relatable targets, this assay endpoint is annotated to the nuclear receptor intended target family, where the subfamily is steroidal.
Protein-fragment complementation assay, or PCA, is a method for the identification and quantification of protein-protein interactions. In the PCA, the proteins of interest ("bait" and "prey") are each covalently linked to fragments of a third protein (e.g. DHFR, which acts as a "reporter"). Interaction between the bait and the prey proteins brings the fragments of the reporter protein in close proximity to allow them to form a functional reporter protein whose activity can be measured. The OT ER alpha / ER alpha assay is a homodimer PCA of the ligand binding domain (amino acids 310-547) of human ER alpha stably expressed in HEK293T cells. […] Fluorescent signal in the basal state of the assay is very low and is primarily punctuate and cytoplasmic. Modulation of this assay is quantified as an increase in mean fluorescence intensity in the nucleus (for agonists) or in the nucleus and cytoplasm (antagonists) relative to vehicle controls, and can be quantified on a high content imaging device or a laser scanning cytometer. The latter instrument is favored for this assay because of the rapid mode of data acquisition, the ability to acquire data from the entire cell population in a well (as opposed to a fraction of the well on the high content devices) and the larger dynamic range typically achieved with this instrument. To assess sensitivity of the ER alpha/ER alpha LBD assay to ligand, cells were treated with the ER agonist 17 beta-estradiol (E2) in 10-point concentration- response format for 8 hours and monitored response on a laser scanning plate cytometer (Acumen eX3; TTP Lab Tech).
With `O=C(NC(=O)c1c(F)cccc1F)Nc1cc(Cl)c(OC(F)(F)C(F)F)c(Cl)c1`, the compound was called inactive.

Consider `Cc1cccc(C)c1N`, for which the outcome was inactive.

On to `CC(C)(c1ccccc1)c1ccc(O)cc1`, for which the concentration at half-maximal activity (AC50) was 11.9 µM (active) and 12 µM (active).

With `C1CC2OC2CC1C1CO1` (stereo not given), the call was inactive.

As to `Cc1cc(O)ccc1Cl`, the result was inactive.

As to `CO/C=C(/C(=O)OC)c1ccccc1COc1cccc(C(F)(F)F)n1`, the call was inactive.

Consider `CC(C)(O)C(=O)Nc1ccc([N+](=O)[O-])c(C(F)(F)F)c1`, for which the outcome was inactive.

As for `ClC1=C(Cl)[C@]2(Cl)[C@@H]3[C@H]4C[C@H]([C@@H]5O[C@H]45)[C@@H]3[C@@]1(Cl)C2(Cl)Cl`, the compound was classed as inactive.

As to `Oc1ccc(Cl)cc1Cl`, the compound was classed as inactive.

On to `Nc1ccc(-c2ccc(N)cc2)cc1`, for which the compound was classed as inactive.

Consider `CC(c1ccc(O)cc1)(c1ccc(O)cc1)c1ccc(O)cc1`, for which the AC50 was 11.9 µM (active).

With `COS(=O)(=O)OC`, the compound was called inactive.

`CCOP(=S)(OCC)SCSC(C)(C)C`: the compound was called inactive.

For the compound `Oc1c(Cl)c(Cl)c(Cl)c(Cl)c1Cl`, the compound was called inactive.

Turning to `CCCCCCCCCc1ccc(O)cc1`, the half-maximal activity concentration (AC50) is 55.2 µM (active) and 30 µM (active) and 24 µM (active).

Take `ClC1=C(Cl)[C@]2(Cl)[C@@H]3[C@@H](Cl)[C@H]4O[C@H]4[C@@H]3C1(Cl)C2(Cl)Cl`: the compound was called inactive.

As to `Cc1ccccc1O`, the compound was classed as inactive.

Take `CC#Cc1cc(C)nc(Nc2ccccc2)n1`: the result was inactive.

In the case of `Clc1ccc(Cl)cc1`, the result was inactive.

In the case of `O=C(O)C(F)(F)C(F)(F)C(F)(F)C(F)(F)C(F)(F)C(F)(F)C(F)(F)C(F)(F)C(F)(F)F`, the outcome was inactive.

`CN(C)c1nc(=O)n(C2CCCCC2)c(=O)n1C`: the result was inactive.

Turning to `c1cc2ccc3cccc4ccc(c1)c2c34`, the call was inactive.

Consider `CCC(=O)O[C@H]1CC[C@H]2[C@@H]3CCC4=CC(=O)CC[C@]4(C)[C@H]3CC[C@]12C`, for which the compound was called inactive.

Consider `ClC1=C(Cl)[C@]2(Cl)[C@@H]3[C@@H]4C[C@@H]([C@H]5O[C@@H]45)[C@@H]3[C@@]1(Cl)C2(Cl)Cl`, for which the call was inactive.

Consider `OCC(O)CO`, for which the compound was classed as inactive.

On to `O=C(N[C@H]1CN2CCC1CC2)c1cc2ccoc2cn1`, for which the call was inactive.

As for `Nn1cnnc1`, the result was inactive.

As for `CCOC(=O)C(O)(c1ccc(Cl)cc1)c1ccc(Cl)cc1`, the compound was called inactive.

With `O=C(O)C(F)(F)C(F)(F)C(F)(F)C(F)(F)C(F)(F)F`, the compound was classed as inactive.

`CCOCCOC(C)=O`: the compound was called inactive.

As for `ClC(Cl)=C(c1ccc(Cl)cc1)c1ccc(Cl)cc1`, the half-maximal activity concentration (AC50) was 80.1 µM (active) and 56.9 µM (active) and 63.7 µM (active).

`NS(=O)(=O)C(F)(F)C(F)(F)C(F)(F)C(F)(F)C(F)(F)C(F)(F)C(F)(F)C(F)(F)F`: the AC50 was 76 µM (active).

Regarding `CCCCCCCCCC[N+](C)(C)CCCCCCCCCC`, the compound was called inactive.

In the case of `Cc1ccccc1[N+](=O)[O-]`, the result was inactive.

Regarding `c1ccc(-c2ccccc2)cc1`, the compound was called inactive.

For `CCSC(=O)N(CC)C1CCCCC1`, the compound was called inactive.

Regarding `Clc1ccc(C(Cl)(Cl)Cl)cc1`, the compound was called inactive.

Take `Sc1ccccc1`: the call was inactive.

With `Cc1cc(-c2ccc(N)c(C)c2)ccc1N`, the outcome was inactive and the AC50 was 72.3 µM (active).
